The text below walks through data of PMC7862700, “An all-to-all approach to the identification of sequence-specific readers for epigenetic DNA modifications on cytosine”.

Common to all, as to experiment: DAPPL (digital affinity profiling via proximity ligation, sequencing); 10 mM Tris-HCl pH 7.5, 50 mM NaCl, 1 mM DTT, 4% glycerol, room temperature, 30 min; GST-TFs on glutathione beads, 16-mer random dsDNA library, 0.1% formaldehyde crosslink after washing; high values mean tight binding
In one experiment the target is T1, FEV (Homo sapiens, UniProt Q99581 1-238).
T1 sequence: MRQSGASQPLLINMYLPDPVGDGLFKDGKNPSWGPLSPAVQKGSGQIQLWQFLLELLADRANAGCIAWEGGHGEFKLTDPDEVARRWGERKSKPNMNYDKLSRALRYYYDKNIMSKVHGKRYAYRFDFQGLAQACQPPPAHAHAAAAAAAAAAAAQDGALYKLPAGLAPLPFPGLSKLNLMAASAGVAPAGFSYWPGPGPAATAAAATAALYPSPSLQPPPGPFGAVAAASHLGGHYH
The following applies: protein: recombinant; tags: N-terminal GST; dsDNA, one strand shown. In outline:
(§1)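 Human transcription factors were made in yeast as GST fusions, captured on glutathione beads and barcoded with DNA. With a tag-only sample included, the pool was incubated with 200 nmole of a random double-stranded 16-mer DNA library in Tris/NaCl/DTT/glycerol buffer at room temperature for 30 min, then crosslinked with 0.1% formaldehyde after washing, ligated by proximity, amplified and sequenced. For binding signal, each hexamer's read frequency for a factor is divided by its frequency for the tag-only sample.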

Another experiment addresses ETV5 (Homo sapiens, UniProt P41161 1-510). The settings on record: protein: recombinant; tags: N-terminal GST; dsDNA, one strand shown. In outline:
as §1

The next experiment deals with HSF1 (Homo sapiens, UniProt Q00613 1-529). The following applies: protein: recombinant; tags: N-terminal GST; chain copies: 3; dsDNA, one strand shown. The essentials:
as §1

In the next experiment the target is T2, SPIC (Homo sapiens, UniProt Q8N5J4 1-248).
T2 sequence: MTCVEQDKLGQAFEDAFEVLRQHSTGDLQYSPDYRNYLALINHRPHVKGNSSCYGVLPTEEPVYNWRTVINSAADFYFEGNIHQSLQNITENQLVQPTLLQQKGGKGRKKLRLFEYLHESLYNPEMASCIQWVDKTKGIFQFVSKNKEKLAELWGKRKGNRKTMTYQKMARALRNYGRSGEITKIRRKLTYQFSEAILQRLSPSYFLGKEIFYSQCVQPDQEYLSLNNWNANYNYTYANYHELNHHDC
The following applies: protein: recombinant; tags: N-terminal GST; dsDNA, one strand shown. The essentials: as §1

A further experiment addresses ELF4 (Homo sapiens, UniProt Q99607 1-663). The settings on record: protein: recombinant; tags: N-terminal GST; dsDNA, one strand shown. The essentials:
as §1

Another experiment deals with T3, ELK4 (Homo sapiens, UniProt P28324-2 1-405).
T3 sequence: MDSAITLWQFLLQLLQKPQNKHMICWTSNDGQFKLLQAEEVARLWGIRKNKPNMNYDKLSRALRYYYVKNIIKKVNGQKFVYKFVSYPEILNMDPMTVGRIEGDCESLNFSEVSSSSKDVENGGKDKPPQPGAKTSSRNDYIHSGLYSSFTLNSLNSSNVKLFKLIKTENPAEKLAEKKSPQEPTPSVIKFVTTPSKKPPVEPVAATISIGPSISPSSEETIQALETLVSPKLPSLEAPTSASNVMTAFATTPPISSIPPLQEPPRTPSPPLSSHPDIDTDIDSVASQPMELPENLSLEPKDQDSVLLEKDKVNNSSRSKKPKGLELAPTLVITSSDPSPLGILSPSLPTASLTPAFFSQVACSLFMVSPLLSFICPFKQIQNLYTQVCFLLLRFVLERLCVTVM
The following applies: protein: recombinant; tags: N-terminal GST; dsDNA, one strand shown. In outline: as §1

The target of a further experiment is T4, ETV2 (Homo sapiens, UniProt O00321 1-342).
T4 sequence: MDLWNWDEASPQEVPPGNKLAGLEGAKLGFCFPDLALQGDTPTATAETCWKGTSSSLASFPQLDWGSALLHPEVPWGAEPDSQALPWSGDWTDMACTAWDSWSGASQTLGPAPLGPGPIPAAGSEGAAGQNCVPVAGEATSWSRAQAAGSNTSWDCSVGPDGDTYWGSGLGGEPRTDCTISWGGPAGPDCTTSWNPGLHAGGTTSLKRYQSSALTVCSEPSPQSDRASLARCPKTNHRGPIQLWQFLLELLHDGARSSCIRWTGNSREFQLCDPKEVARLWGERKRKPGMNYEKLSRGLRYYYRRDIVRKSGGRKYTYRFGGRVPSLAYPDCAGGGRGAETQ
The following applies: protein: recombinant; tags: N-terminal GST; dsDNA, one strand shown. In outline:
as §1

In the next experiment the target is T5, ELF3 (Homo sapiens, UniProt P78545 1-371).
T5 sequence: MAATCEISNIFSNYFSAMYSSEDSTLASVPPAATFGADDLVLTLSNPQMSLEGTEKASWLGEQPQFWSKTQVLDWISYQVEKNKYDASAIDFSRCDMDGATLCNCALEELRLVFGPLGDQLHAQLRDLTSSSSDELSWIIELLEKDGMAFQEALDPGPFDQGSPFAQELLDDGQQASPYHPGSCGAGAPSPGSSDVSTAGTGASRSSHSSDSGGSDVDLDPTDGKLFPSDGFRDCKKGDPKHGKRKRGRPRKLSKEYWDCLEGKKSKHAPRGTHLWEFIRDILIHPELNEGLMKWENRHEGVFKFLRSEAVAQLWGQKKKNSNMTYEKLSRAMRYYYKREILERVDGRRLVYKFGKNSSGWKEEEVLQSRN
The settings on record: protein: recombinant; tags: N-terminal GST; dsDNA, one strand shown. The essentials:
as §1

Another experiment has as its target CRX (Homo sapiens, UniProt O43186 1-299). The settings on record: protein: recombinant; tags: N-terminal GST; dsDNA, one strand shown. The essentials:
as §1

In the next experiment the target is ETV1 (Homo sapiens, UniProt P50549 1-477). The following applies: protein: recombinant; tags: N-terminal GST; dsDNA, one strand shown. The essentials:
as §1

The target of the next experiment is T6, ERF (Homo sapiens, UniProt P50548 1-548).
T6 sequence: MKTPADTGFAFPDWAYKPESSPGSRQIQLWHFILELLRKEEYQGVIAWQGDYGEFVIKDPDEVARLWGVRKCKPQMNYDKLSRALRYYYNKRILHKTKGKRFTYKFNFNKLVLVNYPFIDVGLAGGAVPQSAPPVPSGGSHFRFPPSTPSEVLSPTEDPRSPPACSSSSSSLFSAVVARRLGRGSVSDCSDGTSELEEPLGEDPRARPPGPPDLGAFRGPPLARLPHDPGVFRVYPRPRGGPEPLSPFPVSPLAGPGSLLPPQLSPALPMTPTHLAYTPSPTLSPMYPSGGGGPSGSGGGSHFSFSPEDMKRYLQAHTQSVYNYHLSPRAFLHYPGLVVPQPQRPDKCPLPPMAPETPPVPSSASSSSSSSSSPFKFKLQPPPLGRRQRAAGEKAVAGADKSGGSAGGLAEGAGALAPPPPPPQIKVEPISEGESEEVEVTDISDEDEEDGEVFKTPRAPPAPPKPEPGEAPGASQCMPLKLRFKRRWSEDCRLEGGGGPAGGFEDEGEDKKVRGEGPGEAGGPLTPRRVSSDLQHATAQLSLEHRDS
The settings on record: protein: recombinant; tags: N-terminal GST; dsDNA, one strand shown. In outline: as §1

The target in a further experiment is T7, ETV3L (Homo sapiens, UniProt Q6ZN32 1-361).
T7 sequence: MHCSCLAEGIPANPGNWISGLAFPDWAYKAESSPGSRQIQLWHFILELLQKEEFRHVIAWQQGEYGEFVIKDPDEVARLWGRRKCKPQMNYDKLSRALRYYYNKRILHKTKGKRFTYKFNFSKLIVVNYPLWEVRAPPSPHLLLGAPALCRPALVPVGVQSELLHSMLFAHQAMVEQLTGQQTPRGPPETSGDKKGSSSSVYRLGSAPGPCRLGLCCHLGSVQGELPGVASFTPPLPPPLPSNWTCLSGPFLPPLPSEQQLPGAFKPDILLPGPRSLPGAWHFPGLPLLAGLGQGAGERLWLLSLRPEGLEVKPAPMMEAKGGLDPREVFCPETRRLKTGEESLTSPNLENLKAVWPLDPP
The following applies: protein: recombinant; tags: N-terminal GST; dsDNA, one strand shown. In outline:
as §1

The next experiment deals with T8, ETS2 (Homo sapiens, UniProt P15036 1-469).
T8 sequence: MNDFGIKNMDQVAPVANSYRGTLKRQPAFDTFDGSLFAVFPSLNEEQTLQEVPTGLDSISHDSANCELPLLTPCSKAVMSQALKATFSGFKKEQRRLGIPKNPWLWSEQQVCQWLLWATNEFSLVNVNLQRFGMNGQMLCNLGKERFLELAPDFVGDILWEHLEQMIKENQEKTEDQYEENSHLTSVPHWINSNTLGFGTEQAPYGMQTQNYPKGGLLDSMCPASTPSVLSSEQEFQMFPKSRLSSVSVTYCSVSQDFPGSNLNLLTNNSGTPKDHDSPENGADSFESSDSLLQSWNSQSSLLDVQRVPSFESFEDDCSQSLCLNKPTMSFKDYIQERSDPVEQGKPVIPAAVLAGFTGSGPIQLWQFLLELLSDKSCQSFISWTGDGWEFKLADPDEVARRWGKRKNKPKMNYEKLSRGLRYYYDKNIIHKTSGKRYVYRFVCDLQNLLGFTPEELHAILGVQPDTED
The settings on record: protein: recombinant; tags: N-terminal GST; dsDNA, one strand shown. The essentials:
as §1

Another experiment concerns the target T9, SPDEF (Homo sapiens, UniProt O95238 1-335).
T9 sequence: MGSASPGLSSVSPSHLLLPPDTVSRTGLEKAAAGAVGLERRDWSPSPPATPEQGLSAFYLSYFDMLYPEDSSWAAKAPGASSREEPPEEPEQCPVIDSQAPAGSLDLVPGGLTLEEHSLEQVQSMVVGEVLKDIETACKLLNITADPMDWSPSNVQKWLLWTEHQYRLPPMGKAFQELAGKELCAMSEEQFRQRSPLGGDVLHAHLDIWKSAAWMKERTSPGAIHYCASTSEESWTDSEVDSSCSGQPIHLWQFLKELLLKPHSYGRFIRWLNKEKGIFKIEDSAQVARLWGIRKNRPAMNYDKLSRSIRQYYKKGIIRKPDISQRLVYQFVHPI
The settings on record: protein: recombinant; tags: N-terminal GST; dsDNA, one strand shown. The essentials:
as §1

A further experiment concerns the target T10, ETV7 (Homo sapiens, UniProt Q9Y603 1-341).
T10 sequence: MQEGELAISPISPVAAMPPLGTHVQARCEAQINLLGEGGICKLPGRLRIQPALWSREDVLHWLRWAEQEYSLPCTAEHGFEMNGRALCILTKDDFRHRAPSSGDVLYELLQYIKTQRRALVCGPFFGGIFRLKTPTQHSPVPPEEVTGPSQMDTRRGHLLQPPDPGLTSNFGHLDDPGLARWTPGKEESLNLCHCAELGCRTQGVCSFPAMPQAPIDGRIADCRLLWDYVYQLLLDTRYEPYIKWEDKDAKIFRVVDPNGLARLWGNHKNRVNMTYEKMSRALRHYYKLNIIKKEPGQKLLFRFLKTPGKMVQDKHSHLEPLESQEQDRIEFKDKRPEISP
The settings on record: protein: recombinant; tags: N-terminal GST; dsDNA, one strand shown. The essentials:
as §1

The next experiment concerns the target T11, ELF5 (Homo sapiens, UniProt Q9UKW6-2 1-255).
T11 sequence: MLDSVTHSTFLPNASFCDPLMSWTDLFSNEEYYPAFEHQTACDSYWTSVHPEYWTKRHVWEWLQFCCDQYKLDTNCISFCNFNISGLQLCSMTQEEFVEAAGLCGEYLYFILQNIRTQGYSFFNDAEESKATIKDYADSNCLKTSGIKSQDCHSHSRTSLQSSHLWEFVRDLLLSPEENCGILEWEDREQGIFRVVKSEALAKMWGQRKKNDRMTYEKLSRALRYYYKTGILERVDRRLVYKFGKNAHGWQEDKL
The following applies: protein: recombinant; tags: N-terminal GST; dsDNA, one strand shown. The essentials:
as §1

The next experiment has as its target T12, ETV3 (Homo sapiens, UniProt P41162-2 1-143).
T12 sequence: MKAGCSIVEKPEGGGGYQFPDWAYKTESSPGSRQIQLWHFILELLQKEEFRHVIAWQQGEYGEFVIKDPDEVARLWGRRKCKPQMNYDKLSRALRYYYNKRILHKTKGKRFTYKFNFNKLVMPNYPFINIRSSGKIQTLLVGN
The settings on record: protein: recombinant; tags: N-terminal GST; dsDNA, one strand shown. In outline:
as §1

The target of the next experiment is ETV6 (Homo sapiens, UniProt P41212 1-452). The following applies: protein: recombinant; tags: N-terminal GST; dsDNA, one strand shown. The essentials: as §1
Chain of ETV6 (P41212 whole entry): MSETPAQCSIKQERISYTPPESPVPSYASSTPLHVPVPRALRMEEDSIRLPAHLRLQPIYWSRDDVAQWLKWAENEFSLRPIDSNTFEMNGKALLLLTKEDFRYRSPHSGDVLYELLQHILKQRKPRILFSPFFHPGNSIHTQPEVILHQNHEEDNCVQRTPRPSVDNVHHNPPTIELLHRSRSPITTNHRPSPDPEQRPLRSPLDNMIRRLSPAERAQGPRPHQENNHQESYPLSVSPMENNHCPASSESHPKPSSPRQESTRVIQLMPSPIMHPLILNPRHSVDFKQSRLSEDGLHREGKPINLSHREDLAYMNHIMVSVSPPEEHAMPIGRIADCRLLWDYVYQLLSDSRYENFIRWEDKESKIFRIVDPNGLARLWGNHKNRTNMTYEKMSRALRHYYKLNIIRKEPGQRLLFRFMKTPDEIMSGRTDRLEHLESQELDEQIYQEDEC

Chain of ELF4 (Q99607 whole entry): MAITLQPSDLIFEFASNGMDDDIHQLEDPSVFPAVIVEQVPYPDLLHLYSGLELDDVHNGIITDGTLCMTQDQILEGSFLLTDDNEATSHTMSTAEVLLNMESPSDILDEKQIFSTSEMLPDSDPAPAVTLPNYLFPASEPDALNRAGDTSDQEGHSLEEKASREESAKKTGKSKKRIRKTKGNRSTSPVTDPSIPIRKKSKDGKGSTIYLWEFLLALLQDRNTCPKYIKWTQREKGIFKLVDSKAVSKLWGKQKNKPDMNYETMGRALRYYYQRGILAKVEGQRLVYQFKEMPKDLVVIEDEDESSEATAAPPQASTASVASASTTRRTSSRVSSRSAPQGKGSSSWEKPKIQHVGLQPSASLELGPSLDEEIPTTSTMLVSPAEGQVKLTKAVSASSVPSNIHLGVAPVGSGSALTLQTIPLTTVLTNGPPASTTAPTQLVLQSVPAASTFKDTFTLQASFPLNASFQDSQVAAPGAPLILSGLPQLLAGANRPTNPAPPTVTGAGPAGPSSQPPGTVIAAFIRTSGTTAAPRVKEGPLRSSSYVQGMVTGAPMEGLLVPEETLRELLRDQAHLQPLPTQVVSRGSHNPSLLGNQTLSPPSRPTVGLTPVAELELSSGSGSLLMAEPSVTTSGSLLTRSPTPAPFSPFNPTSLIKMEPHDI
Chain of CRX (O43186 whole entry): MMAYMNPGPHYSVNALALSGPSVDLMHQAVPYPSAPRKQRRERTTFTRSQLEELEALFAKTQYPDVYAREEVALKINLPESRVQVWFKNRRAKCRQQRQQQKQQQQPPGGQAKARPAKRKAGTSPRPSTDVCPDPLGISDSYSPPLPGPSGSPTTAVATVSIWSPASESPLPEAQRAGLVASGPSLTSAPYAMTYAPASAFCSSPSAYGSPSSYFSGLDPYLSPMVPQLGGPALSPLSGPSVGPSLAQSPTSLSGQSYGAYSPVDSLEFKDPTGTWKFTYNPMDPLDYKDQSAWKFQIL
Chain of ETV1 (P50549 whole entry): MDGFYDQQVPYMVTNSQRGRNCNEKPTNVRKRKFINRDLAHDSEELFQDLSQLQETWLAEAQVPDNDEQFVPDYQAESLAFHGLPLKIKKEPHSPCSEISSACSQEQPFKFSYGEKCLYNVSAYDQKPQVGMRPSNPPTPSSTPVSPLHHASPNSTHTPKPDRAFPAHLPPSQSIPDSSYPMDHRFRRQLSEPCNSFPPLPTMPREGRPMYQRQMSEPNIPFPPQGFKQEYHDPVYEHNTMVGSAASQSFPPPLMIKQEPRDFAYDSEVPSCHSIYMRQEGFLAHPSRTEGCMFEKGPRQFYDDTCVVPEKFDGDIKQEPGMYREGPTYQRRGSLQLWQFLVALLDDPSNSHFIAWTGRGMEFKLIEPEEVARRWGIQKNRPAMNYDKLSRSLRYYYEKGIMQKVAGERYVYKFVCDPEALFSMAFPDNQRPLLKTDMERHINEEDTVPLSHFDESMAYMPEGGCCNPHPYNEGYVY
Chain of ETV5 (P41161 whole entry): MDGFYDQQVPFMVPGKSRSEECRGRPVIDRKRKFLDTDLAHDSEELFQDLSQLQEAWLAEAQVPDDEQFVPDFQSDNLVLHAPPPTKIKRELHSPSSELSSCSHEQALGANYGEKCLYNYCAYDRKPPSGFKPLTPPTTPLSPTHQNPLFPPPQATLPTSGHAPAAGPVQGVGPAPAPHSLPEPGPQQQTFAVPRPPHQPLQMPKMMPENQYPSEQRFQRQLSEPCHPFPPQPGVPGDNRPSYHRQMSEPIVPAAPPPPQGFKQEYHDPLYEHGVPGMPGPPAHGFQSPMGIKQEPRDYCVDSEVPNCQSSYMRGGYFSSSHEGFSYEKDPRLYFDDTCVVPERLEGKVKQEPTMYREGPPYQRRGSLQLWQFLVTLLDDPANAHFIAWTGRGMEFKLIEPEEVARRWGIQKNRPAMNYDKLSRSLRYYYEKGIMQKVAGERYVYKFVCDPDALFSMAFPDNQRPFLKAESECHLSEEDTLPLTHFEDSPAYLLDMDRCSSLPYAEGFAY
Chain of HSF1 (Q00613 whole entry): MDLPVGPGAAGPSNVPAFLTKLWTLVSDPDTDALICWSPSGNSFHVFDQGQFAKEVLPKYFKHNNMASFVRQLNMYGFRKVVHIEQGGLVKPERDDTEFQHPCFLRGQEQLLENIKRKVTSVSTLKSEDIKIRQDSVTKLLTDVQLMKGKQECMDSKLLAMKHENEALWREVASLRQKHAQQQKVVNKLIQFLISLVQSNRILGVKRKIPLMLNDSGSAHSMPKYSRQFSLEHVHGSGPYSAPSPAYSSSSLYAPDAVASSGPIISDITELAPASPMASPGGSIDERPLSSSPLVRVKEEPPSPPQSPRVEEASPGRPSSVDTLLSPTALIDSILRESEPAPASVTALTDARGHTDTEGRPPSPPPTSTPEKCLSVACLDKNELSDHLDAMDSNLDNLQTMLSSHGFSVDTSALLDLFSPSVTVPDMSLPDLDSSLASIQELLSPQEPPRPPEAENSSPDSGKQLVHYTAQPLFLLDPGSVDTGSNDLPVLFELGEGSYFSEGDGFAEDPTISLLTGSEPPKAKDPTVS

As for ATCCCC, the binding signal with FEV was 1.44 fold enrichment (6-mer frequency, TF over GST control); in the experiment with ETV5, 1.37 fold enrichment (6-mer frequency, TF over GST control); with HSF1, 1.78 fold enrichment (6-mer frequency, TF over GST control); in the experiment with SPIC, 1.37 fold enrichment (6-mer frequency, TF over GST control); in the experiment with ELF4, 1.37 fold enrichment (6-mer frequency, TF over GST control); with ELK4 it was 1.44 fold enrichment (6-mer frequency, TF over GST control). Besides, the binding signal in the experiment with ETV2 was 1.39 fold enrichment (6-mer frequency, TF over GST control); with ELF3, 1.53 fold enrichment (6-mer frequency, TF over GST control); in the experiment with CRX it was 2.37 fold enrichment (6-mer frequency, TF over GST control); with ETV1 it was 1.43 fold enrichment (6-mer frequency, TF over GST control); in the experiment with ERF, 1.43 fold enrichment (6-mer frequency, TF over GST control); with ETV3L it was 1.41 fold enrichment (6-mer frequency, TF over GST control). The binding signal in the experiment with ETS2 was 1.29 fold enrichment (6-mer frequency, TF over GST control); with SPDEF, 1.41 fold enrichment (6-mer frequency, TF over GST control); with ETV7, 1.3 fold enrichment (6-mer frequency, TF over GST control); with ELF5 it was 1.46 fold enrichment (6-mer frequency, TF over GST control); in the experiment with ETV3, 1.35 fold enrichment (6-mer frequency, TF over GST control); with ETV6 it was 1.29 fold enrichment (6-mer frequency, TF over GST control).
